Assay results: the supplement of paper PMC10849652
The full data set covers some 8,800 targets. This sample favours those with a hit. About 0.5% of all pairs of compound and target were hits. Values without a mark were called inactive.

Assays:
Assay in all cases: log2 fold change, soluble protein after heating vs DMSO (PISA); higher = thermal stabilisation; K562 lysate, 10 uM; active = over 0.2 and 3.5 SD of the protein, either way, in both replicates (recomputed)
lapatinib = compound: CS(=O)(=O)CCNCc1ccc(-c2ccc3ncnc(Nc4ccc(OCc5cccc(F)c5)c(Cl)c4)c3c2)o1 [lapatinib]
Method in brief: (§1)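 Values give the log-two fold change in thermal stability against solvent controls, from duplicates. Crude K562 extract at 1 mg/mL protein, made by dounce homogenisation in PBS pH 7.4 with 1 mM MgCl2, was treated with 10 μM compound for 30 min. After 3 min heating across 48°C-58°C, aliquots were pooled, adjusted to 0.5% NP-40 at 4°C and centrifuged at 21,000xg for 90 min. The supernatant was measured by TMTpro 16plex LC-MS/MS with channel sums equalised.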

pictilisib = compound: CS(=O)(=O)N1CCN(Cc2cc3nc(-c4cccc5[nH]ncc45)nc(N4CCOCC4)c3s2)CC1 [pictilisib]
Method in brief: as §1

crizotinib = compound: C[C@@H](Oc1cc(-c2cnn(C3CCNCC3)c2)cnc1N)c1c(Cl)ccc(F)c1Cl [crizotinib]
Method in brief: as §1

[1] = compound: C[C@H](C1=CC=C(C=C1)C(=O)NC2=C3C=CNC3=NC=C2)N
Method in brief: as §1

duvelisib = compound: C[C@H](Nc1ncnc2nc[nH]c12)c1cc2cccc(Cl)c2c(=O)n1-c1ccccc1 [duvelisib]
Method in brief: as §1

gandotinib = compound: Cc1cc(Nc2cc(CN3CCOCC3)c3nc(C)c(Cc4ccc(Cl)cc4F)n3n2)n[nH]1 [gandotinib]
Method in brief: as §1

tozasertib = compound: Cc1cc(Nc2cc(N3CCN(C)CC3)nc(Sc3ccc(NC(=O)C4CC4)cc3)n2)n[nH]1 [tozasertib]
Method in brief: as §1

doramapimod = compound: Cc1ccc(-n2nc(C(C)(C)C)cc2NC(=O)Nc2ccc(OCCN3CCOCC3)c3ccccc23)cc1 [doramapimod]
Method in brief: as §1

bafetinib = compound: Cc1ccc(NC(=O)c2ccc(CN3CC[C@H](N(C)C)C3)c(C(F)(F)F)c2)cc1Nc1nccc(-c2cncnc2)n1 [bafetinib]
Method in brief: as §1

[2] = compound: Cc1cccc(CC(=O)N2CCc3c2ccc(-c2cn(C)c4ncnc(N)c24)c3F)n1
Method in brief: as §1

nilotinib = compound: Cc1cn(-c2cc(NC(=O)c3ccc(C)c(Nc4nccc(-c5cccnc5)n4)c3)cc(C(F)(F)F)c2)cn1 [nilotinib]
Method in brief: as §1

[3] = compound: Cc1nc(Nc2n[nH]c3c2CN(C(=O)N[C@H](CN(C)C)c2ccccc2)C3(C)C)c2sccc2n1
Method in brief: as §1

dasatinib = compound: Cc1nc(Nc2ncc(C(=O)Nc3c(C)cccc3Cl)s2)cc(N2CCN(CCO)CC2)n1 [dasatinib]
Method in brief: as §1

[4] = compound: Cc1ncc(-c2ccnc(Nc3ccc(S(C)(=O)=O)cc3)n2)n1C(C)C
Method in brief: as §1

[5] = compound: Cn1cc(-c2ccc3c(c2)CCN3C(=O)Cc2cccc(C(F)(F)F)c2)c2c(N)ncnc21
Method in brief: as §1

quisinostat = compound: Cn1cc(CNCC2CCN(c3ncc(C(=O)NO)cn3)CC2)c2ccccc21 [quisinostat]
Method in brief: as §1

tipifarnib = compound: Cn1cncc1[C@@](N)(c1ccc(Cl)cc1)c1ccc2c(c1)c(-c1cccc(Cl)c1)cc(=O)n2C [tipifarnib]
Method in brief: as §1

[6] = compound: NC(=O)Nc1cc(-c2cccc(F)c2)sc1C(=O)N[C@H]1CCCNC1
Method in brief: as §1

[7] = compound: NC(=O)c1cnc(N[C@@H]2CCCC[C@@H]2N)nc1Nc1cccc(-n2nccn2)c1
Method in brief: as §1

[8] = compound: NC1(c2ccc(-c3nc4ccn5c(=O)[nH]nc5c4cc3-c3ccccc3)cc2)CCC1
Method in brief: as §1

UniProt Q9Y3Z3, sequence (Q9Y3Z3 whole entry, looked up): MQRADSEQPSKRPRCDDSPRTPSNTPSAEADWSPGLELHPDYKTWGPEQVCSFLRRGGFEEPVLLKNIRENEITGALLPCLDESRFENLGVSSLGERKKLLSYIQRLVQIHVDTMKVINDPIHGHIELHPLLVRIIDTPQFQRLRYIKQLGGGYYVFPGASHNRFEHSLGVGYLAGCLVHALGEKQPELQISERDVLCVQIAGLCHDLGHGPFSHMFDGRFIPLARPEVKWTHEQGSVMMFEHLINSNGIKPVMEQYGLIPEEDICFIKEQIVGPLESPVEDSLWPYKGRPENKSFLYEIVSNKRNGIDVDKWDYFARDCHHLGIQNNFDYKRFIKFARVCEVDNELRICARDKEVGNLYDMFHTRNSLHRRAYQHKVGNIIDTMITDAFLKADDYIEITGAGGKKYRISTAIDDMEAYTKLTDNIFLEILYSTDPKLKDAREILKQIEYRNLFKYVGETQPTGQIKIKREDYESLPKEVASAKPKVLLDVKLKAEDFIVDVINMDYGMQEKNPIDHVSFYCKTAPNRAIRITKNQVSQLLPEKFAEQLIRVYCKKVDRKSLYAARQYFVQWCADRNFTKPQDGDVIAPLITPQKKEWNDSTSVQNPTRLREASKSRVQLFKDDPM
UniProt O95248, sequence (O95248 whole entry, looked up): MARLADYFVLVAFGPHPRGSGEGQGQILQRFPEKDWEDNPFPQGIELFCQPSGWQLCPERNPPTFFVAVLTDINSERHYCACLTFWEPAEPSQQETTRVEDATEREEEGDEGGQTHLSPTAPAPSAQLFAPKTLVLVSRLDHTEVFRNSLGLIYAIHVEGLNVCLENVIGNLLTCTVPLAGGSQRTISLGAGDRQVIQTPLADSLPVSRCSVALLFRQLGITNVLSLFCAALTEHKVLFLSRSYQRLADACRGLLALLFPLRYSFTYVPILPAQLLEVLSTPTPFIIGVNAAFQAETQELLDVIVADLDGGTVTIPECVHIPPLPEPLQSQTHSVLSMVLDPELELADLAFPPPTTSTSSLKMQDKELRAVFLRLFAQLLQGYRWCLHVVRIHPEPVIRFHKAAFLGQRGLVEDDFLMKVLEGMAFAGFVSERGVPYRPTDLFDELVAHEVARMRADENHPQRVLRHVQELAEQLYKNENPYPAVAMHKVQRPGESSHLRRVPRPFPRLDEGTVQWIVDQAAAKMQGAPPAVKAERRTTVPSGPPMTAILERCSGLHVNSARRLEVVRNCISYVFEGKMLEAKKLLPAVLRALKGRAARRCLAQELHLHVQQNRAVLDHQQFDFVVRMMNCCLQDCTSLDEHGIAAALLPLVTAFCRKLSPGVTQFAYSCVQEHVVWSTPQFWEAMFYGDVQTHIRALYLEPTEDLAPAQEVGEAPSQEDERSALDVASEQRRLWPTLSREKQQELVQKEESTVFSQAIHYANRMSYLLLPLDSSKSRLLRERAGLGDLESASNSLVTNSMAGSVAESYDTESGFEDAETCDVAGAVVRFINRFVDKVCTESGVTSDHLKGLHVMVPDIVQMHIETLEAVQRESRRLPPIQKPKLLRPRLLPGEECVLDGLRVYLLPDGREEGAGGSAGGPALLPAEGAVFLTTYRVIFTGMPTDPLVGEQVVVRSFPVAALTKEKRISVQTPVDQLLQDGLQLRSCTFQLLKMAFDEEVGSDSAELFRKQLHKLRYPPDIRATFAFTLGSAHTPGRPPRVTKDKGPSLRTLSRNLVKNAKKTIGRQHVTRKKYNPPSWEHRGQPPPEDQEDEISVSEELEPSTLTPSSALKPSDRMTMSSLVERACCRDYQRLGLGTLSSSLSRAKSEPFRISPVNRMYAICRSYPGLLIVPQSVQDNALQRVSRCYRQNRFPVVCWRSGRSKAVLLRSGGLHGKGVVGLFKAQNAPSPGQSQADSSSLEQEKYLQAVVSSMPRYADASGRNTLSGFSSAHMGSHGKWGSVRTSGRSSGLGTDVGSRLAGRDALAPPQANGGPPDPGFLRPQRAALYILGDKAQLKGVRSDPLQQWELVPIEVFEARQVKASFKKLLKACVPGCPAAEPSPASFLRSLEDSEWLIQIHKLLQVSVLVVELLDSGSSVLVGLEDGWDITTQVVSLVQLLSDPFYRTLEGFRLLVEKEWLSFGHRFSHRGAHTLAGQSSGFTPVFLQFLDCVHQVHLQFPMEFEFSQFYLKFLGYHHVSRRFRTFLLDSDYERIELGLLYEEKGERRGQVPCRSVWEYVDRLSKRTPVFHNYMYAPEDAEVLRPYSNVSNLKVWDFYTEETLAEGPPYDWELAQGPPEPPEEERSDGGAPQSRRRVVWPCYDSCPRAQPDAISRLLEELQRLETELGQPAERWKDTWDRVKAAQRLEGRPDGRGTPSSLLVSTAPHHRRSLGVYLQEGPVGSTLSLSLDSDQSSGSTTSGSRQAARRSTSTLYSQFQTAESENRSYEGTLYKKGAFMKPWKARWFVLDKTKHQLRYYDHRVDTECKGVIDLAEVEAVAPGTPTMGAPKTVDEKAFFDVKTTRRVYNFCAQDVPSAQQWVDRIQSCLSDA
UniProt Q15287, sequence (Q15287 whole entry, looked up): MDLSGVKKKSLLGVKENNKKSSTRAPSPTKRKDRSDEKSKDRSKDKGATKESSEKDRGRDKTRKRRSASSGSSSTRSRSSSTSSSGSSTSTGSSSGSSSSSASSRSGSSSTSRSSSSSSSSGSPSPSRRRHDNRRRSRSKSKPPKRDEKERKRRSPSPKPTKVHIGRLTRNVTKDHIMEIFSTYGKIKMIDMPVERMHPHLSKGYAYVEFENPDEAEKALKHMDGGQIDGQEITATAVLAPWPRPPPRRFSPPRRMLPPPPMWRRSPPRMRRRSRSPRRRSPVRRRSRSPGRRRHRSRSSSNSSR
UniProt P31040, sequence (P31040 whole entry, looked up): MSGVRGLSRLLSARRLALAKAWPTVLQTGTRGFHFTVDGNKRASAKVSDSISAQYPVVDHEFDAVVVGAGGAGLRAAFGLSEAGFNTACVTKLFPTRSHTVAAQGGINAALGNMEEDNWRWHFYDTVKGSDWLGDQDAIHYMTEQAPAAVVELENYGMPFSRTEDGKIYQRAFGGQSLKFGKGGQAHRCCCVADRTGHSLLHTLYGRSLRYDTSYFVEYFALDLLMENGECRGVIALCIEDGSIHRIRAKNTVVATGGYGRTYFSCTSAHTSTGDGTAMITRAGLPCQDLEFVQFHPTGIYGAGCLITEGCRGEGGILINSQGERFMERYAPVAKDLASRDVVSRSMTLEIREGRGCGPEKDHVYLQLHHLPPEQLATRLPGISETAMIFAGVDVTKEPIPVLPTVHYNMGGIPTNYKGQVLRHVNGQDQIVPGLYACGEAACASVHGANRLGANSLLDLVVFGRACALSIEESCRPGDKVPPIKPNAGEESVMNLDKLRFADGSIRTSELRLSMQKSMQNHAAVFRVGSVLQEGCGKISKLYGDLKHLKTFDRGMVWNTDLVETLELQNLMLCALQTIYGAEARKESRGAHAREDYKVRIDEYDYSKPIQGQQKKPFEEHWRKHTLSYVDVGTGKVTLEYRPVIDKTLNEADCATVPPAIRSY
UniProt O60518, sequence (O60518 whole entry, looked up): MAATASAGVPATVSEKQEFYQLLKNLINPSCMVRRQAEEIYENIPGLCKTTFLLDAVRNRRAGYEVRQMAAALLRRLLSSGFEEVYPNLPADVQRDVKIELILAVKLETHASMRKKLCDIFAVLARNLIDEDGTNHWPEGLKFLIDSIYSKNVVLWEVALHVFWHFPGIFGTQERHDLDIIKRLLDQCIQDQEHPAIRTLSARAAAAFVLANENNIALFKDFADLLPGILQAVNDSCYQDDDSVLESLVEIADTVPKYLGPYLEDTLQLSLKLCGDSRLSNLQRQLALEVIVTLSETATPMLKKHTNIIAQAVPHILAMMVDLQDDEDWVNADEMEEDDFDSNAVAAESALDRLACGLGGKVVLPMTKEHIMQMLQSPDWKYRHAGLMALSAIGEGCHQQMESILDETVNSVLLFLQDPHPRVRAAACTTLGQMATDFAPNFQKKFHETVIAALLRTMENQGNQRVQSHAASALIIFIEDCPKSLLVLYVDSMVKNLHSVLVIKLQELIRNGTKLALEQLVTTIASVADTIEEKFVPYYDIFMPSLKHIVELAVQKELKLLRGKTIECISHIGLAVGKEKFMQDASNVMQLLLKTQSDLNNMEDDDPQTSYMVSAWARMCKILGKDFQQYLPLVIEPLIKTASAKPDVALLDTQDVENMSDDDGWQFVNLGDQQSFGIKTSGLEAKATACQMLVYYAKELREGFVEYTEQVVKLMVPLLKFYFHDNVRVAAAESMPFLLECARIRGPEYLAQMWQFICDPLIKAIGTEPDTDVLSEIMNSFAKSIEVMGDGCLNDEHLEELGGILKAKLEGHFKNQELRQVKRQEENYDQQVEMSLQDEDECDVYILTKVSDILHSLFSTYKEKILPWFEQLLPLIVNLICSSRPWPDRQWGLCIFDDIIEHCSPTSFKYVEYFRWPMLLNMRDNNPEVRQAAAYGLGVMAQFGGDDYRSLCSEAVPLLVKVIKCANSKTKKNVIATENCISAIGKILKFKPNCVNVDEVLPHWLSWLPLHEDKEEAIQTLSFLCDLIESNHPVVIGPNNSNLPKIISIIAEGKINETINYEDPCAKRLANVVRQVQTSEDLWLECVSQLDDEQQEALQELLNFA
UniProt P61224, sequence (P61224 whole entry, looked up): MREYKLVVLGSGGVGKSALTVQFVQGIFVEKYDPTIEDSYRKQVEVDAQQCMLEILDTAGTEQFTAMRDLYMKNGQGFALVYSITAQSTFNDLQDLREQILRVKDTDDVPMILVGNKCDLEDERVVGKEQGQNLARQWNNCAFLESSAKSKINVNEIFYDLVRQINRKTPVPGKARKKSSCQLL

| Target | log2 fold change (lapatinib) | log2 fold change (pictilisib) | log2 fold change (crizotinib) | log2 fold change [1] | log2 fold change (duvelisib) | log2 fold change (gandotinib) | log2 fold change (tozasertib) | log2 fold change (doramapimod) | log2 fold change (bafetinib) | log2 fold change [2] | log2 fold change (nilotinib) | log2 fold change [3] | log2 fold change (dasatinib) | log2 fold change [4] | log2 fold change [5] | log2 fold change (quisinostat) | log2 fold change (tipifarnib) | log2 fold change [6] | log2 fold change [7] | log2 fold change [8] |
| --- | --- | --- | --- | --- | --- | --- | --- | --- | --- | --- | --- | --- | --- | --- | --- | --- | --- | --- | --- | --- |
| SBF1 isoform 4 (UniProt O95248) | -0.029 | -0.075 | 0.088 | 0.07 | -0.039 | -0.066 | 0 | -0.004 | -0.061 | 0.006 | -0.018 | -0.041 | 0.092 | -0.046 | 0.047 | -0.103 | 0.162 | 0.12 | 0.039 | 0.091 |
| RDH10 (UniProt Q8IZV5) | 0.004 | -0.035 | 0.062 | -0.039 | 0.022 | 0.055 | -0.032 | -0.012 | 0.001 | 0.043 | -0.004 | 0.011 | 0.132 | 0.026 | -0.022 | 0.05 | 0.042 | -0.002 | -0.084 | 0.073 |
| RAB3IL1 (UniProt E9PK89) | -0.025 | 0.063 | 0.039 | 0.045 | -0.036 | 0.006 | 0.059 | -0.117 | -0.094 | 0.057 | -0.039 | -0.124 | 0.08 | 0.003 | -0.084 | 0.027 | 0.061 | -0.086 | -0.012 | 0.157 |
| RNPS1 (UniProt Q15287) | 0.025 | 0.044 | 0.254 (active) | -0.02 | 0.038 | 0 | 0.042 | -0.057 | -0.009 | -0.001 | 0.025 | -0.047 | 0.044 | -0.035 | 0.034 | 0.239 (active) | -0.056 | 0.029 | 0.018 | -0.033 |
| SDHA (UniProt P31040) | 0.004 | -0.011 | -0.008 | -0.004 | 0.013 | 0.03 | 0.006 | 0.024 | 0.026 | -0.017 | 0.035 | 0.009 | 0.016 | 0.004 | -0.033 | -0.022 | -0.034 | -0.037 | -0.013 | 0.007 |
| RANBP6 (UniProt O60518) | -0.007 | -0.005 | -0.125 | -0.067 | 0.019 | -0.01 | 0.012 | 0.039 | 0.016 | 0.148 | 0.039 | -0.036 | -0.002 | -0.071 | 0.049 | -0.063 | -0.072 | 0.055 | 0.062 | -0.06 |
| RPL8 (UniProt P62917) | -0.005 | 0.01 | 0.059 | 0.147 | 0.008 | -0.072 | 0.033 | -0.038 | 0.071 | -0.051 | -0.005 | -0.004 | 0.035 | -0.028 | -0.013 | 0.222 (active) | 0.027 | -0.019 | -0.008 | -0.006 |
| RPL37A (UniProt P61513) | -0.012 | -0.01 | -0.011 | 0.312 (active) | -0.088 | -0.131 | -0.087 | -0.044 | 0.02 | -0.2 | 0.041 | 0.011 | 0.095 | 0.067 | 0.032 | 0.139 | 0.008 | -0.028 | -0.013 | -0.021 |
| SERINC3 (UniProt Q13530) | -0.052 | -0.028 | -0.07 | -0.38 (active) | -0.001 | 0.16 | -0.012 | 0.03 | -0.014 | 0.075 | 0.022 | 0.023 | 0.026 | -0.006 | 0.009 | -0.131 | -0.036 | 0.04 | 0.008 | -0.083 |
| SAMHD1 (UniProt Q9Y3Z3) | 0.02 | -0.071 | -0.033 | -0.038 | 0.013 | -0.029 | 0.032 | -0.005 | -0.071 | 0.028 | -0.006 | 0.008 | -0.026 | 0.013 | 0.066 | -0.02 | 0.03 | 0.054 | 0.046 | 0.004 |
| SCAF1 (UniProt Q9H7N4) | -0.06 | -0.107 | -0.011 | 0.017 | -0.337 | -0.074 | -0.023 | 0.052 | -0.27 | -0.096 | -0.053 | 0.115 | -0.018 | -0.13 | -0.042 | -0.019 | -0.06 | -0.028 | -0.014 | 0.1 |
| RAC2 (UniProt P15153) | -0.057 | 0.016 | -0.018 | -0.05 | -0.026 | -0.025 | -0.062 | -0.014 | -0.042 | 0.031 | -0.025 | -0.076 | -0.068 | 0.015 | -0.093 | 0.021 | 0 | 0.001 | 0.04 | 0.017 |
| RAP1B (UniProt P61224) | 0.009 | -0.006 | 0.008 | 0.215 (active) | -0.045 | -0.036 | 0 | 0.017 | 0.17 | -0.021 | 0.032 | 0 | 0.045 | 0.027 | -0.002 | -0.007 | -0.034 | -0.007 | -0.029 | -0.025 |
| RAP1B (UniProt F5GZG1) | 0.003 | 0.02 | -0.022 | -0.313 | 0.016 | 0.127 | 0.103 | -0.115 | -0.098 | 0.201 | 0.012 | -0.066 | 0.05 | -0.253 | 0.047 | -0.011 | -0.058 | 0.087 | -0.019 | -0.029 |
| SEH1L isoform 1 (UniProt Q96EE3) | -0.03 | -0.009 | 0.01 | -0.027 | -0.049 | 0.029 | 0.011 | 0.007 | -0.085 | 0.052 | -0.009 | -0.019 | 0.032 | 0.006 | 0.007 | -0.008 | -0.008 | 0 | 0.003 | -0.028 |
| RAD50 isoform 2 (UniProt Q92878) | -0.012 | -0.001 | -0.025 | 0.007 | -0.019 | -0.07 | 0.011 | -0.003 | -0.004 | 0.006 | -0.004 | 0.016 | -0.042 | -0.003 | 0.026 | -0.031 | -0.02 | 0.016 | 0.005 | 0.001 |
